# From PubChem BioAssay AID686979 (National Center for Advancing Translational Sciences (NCATS), 2013)
# Hit rate of the full screen: of about 420,000 compounds, about 50,000 (12%) were called active. Inconclusive results (about 26%) are left out. The call rests on the fitted dose curve; in most records, active means well fitted inhibition curve with a large enough effect; inconclusive means small, poorly fitted or top-dose-only effect; inactive means flat fitted curve, though single readings scatter. The list comes from a sample in which actives are over-represented; it also holds similar structures and randomly drawn compounds. A call without a number means that no potency is given here.
# Experiment: qHTS for Inhibitors of human tyrosyl-DNA phosphodiesterase 1 (TDP1): qHTS in cells in presence of CPT; further: nearly all actives have a fitted effect of over 55% in size
# Conditions: chicken DT40 Tdp1-/-;hTDP1 cells + 20 nM CPT, ATP luminescence, 48 h; series mostly up to 46.2 µM
# How it was run: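 Chicken DT40 Tdp1-/- cells stably complemented with human TDP1 were seeded at 400 cells/well in medium containing 20 nM camptothecin, exposed to pin-transferred compounds, and grown at 37 °C for at least 48 hr. Viability was read as ATP luminescence.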
# Potency means the concentration at half of the fitted maximal effect.
row,Structure (SMILES),Potency
1,O=C(Cn1c(-c2cncs2)nc2ccccc21)NC1CCCC1,inactive
2,CCCn1nc(C(=O)NNC(=O)CSCC(=O)Nc2cc(C)on2)c2ccccc2c1=O,inactive
3,COc1ccccc1CNC(=O)CCCn1c(=O)c2ccccc2n(CC(=O)NC2CCCC2)c1=O,inactive
4,CC(=O)Nc1ccc2c3c(ccc([N+](=O)[O-])c13)CC2,inactive
5,Cc1cc(-c2ccccc2)n2nc(-c3ccccc3)cc2n1,inactive
6,O=C1CC(c2ccccc2)C(c2ccccc2)=NN1 (stereo not given),inactive
7,COc1cc(NC(=O)C2=CC(c3ccco3)=NS(=O)(=O)N2C)cc(OC)c1OC,inactive
8,COc1ccc(OCC(=O)NNC(=O)C2CCC2)cc1,inactive
9,Cc1nc(NC(=O)c2ccc3c(c2)OCCO3)ccc1Br,inactive
10,COc1ccc(S(=O)(=O)Nc2ccc(S(=O)(=O)N3CCCCC3)cc2)cc1OC,inactive
11,Cc1ccccc1CNC(=O)Cn1c(C)c2cnn(-c3ccccc3)c(=O)c2c1C,inactive
12,O=C(Nc1cccc(C(F)(F)F)c1)c1cc(Br)cc(Br)c1O,11.9 µM (active)
13,COc1ccc(S(=O)(=O)NCC(=O)NC2CC2)cc1OC,inactive
14,Cc1ccc(C)c(NC(=O)C2CCCN2C(=O)OC(C)(C)C)c1 (stereo not given),inactive
15,Cc1cc(S(=O)(=O)N2CCOCC2)ccc1OCC(=O)Nc1cccc(C(F)(F)F)c1,inactive
16,CC1(c2ccccc2)NC(=O)N(CC(=O)Nc2cc(Cl)ccc2N2CCOCC2)C1=O (stereo not given),inactive
17,COc1ccc(-c2nc3sc(CCNC(=O)C(C)(C)C)c(C)n3n2)cc1,29.1 µM (active)
18,CC1CN/C(=C\C(=O)c2ccc(Br)cc2)C(=O)N1 (stereo not given),inactive
19,COc1cc(/C=C2\C(=N)N3N=C(CC(=O)N4CCOCC4)SC3=NC2=O)cc(OC)c1OC,inactive
20,CCOC(=O)c1nn(-c2ccccc2F)c2nc(Nc3ccccc3)cc(=O)n12,inactive
21,Cc1ccc(-c2nc3ccccc3[nH]c2=O)cc1,inactive
22,CCCCNS(=O)(=O)CCNCc1ccccc1OC,inactive
23,COC(=O)C1=C(C)Nc2ncnn2C1c1ccco1 (stereo not given),inactive
24,CCCCNC(=O)C[C@@H]1C[C@@]2(C(=O)OCC)CCC=C2N(Cc2cccc3ccccc23)C1=O,16.4 µM (active)
25,CSc1ccc(Cl)c(C(=O)OCC(=O)N2CCNC2=O)c1,inactive
26,C[C@H](NC(=O)C1CCN(S(=O)(=O)c2ccccc2)CC1)C(=O)NCc1ccccc1,inactive
27,CCOC(=O)C1CCN(Cc2c(C(=O)N3CCOCC3)nc3c(C)cccn23)CC1,inactive

row,Structure (SMILES),Potency
1,CC(=O)N1c2ccc(S(=O)(=O)N3CCC(C(=O)NC4CCCC(C)C4C)CC3)cc2CC1C (stereo not given),inactive
2,CCN([C@H](CO)C(C)C)S(=O)(=O)c1ccccc1Br,inactive
3,CC(C)(C)c1ccc(C(=O)Nc2ccc3c(c2)CCCN3C(=O)c2cccs2)cc1,5.8 µM (active)
4,COc1ccccc1N1CCN(CC(=O)NCCc2ccc(S(N)(=O)=O)cc2)CC1,inactive
5,COc1ccc(CNC(=O)CN2CCC(n3nnc4cc(F)ccc43)CC2)cc1,inactive
6,CCOC(=O)C1CCN(C(=O)Nc2ccc(C)c(Cl)c2)CC1,inactive
7,CC(=O)Nc1ccc(S(=O)(=O)N(C)CC(=O)NCCC2=CCCCC2)cc1,inactive
8,O=C(NNC(=O)c1cc(-c2ccccc2Cl)nc2ccccc12)c1csc(N2CCOCC2)n1,inactive
9,Cc1cc(NC(=O)C(C)N2C(=O)c3ccccc3S2(=O)=O)no1 (stereo not given),inactive
10,COc1ccc(N2CCN(Cc3ccc(Br)s3)CC2)cc1,inactive
11,CCOc1ccc(C(=O)Nc2cc(Cl)ccc2-n2cncn2)cc1OC,inactive
12,CCc1ccccc1NC(=O)NCCN1CCCCC1,inactive
13,Brc1ccccc1C1N=C(c2ccccc2)NO1 (stereo not given),inactive
14,C[C@H](NC(=O)c1nc[nH]c1C(=O)NCC(=O)OC(C)(C)C)C(=O)OCc1ccccc1,inactive
15,CN(C)c1ccc(/C=C/c2sc3ccccc3[n+]2C)cc1,0.0447 µM (active)
16,CC(=O)c1c(C)[nH]c(C(=O)COc2ccc3c(C)cc(=O)oc3c2)c1C,16.4 µM (active)
17,CC(C)CNC(=S)NNC(=O)c1nn(C)cc1Cl,inactive
18,Cc1cccc(NC(=O)Nc2ccc(OCc3ccccc3)cc2)n1,inactive
19,Cc1ccc(NC(=O)Cc2nnc(SCC(=O)Nc3nncs3)n2C)cc1,inactive
20,CCOc1ccccc1CNS(=O)(=O)c1cc(-c2cc(C)no2)ccc1C,inactive
21,Cc1ccccc1S(=O)(=O)NC(=O)C1(C)CCN1C(=O)Cc1ccc(Cl)cc1Cl (stereo not given),inactive
22,COc1ccc(Cc2nnc(SC)[nH]c2=O)cc1,12.6 µM (active)
23,Cc1ccc(C)c(S(=O)(=O)c2nnn3c2nc(N2CCOCC2)c2sccc23)c1,23.1 µM (active)
24,COCC(C)NC(=O)CSc1nc2nn(-c3ccccc3)c(=O)c-2c2n1CCCCC2 (stereo not given),inactive
25,O=C(/C=C/c1ccco1)NC(=S)N1CCCCC1,inactive
26,OC1CSc2nc3ccccc3n2C1 (stereo not given),inactive
27,CC(=O)c1sc(N/N=C\c2ccc(C)cc2)nc1C,inactive

row,Structure (SMILES),Potency
1,CCC(=O)N1CCc2cc(S(=O)(=O)NC(C(=O)N3CCc4ccccc4C3)C(C)C)ccc21 (stereo not given),inactive
2,C=CCn1c(SCC(=O)NCC2CCCO2)nc2sc(C)c(C)c2c1=O (stereo not given),inactive
3,Fc1cccc(-n2ncc3c2ncn2nc(-c4ccccc4Cl)nc32)c1,inactive
4,O=C(Oc1c(-c2ccco2)oc2ccccc2c1=O)c1cccnc1,16.4 µM (active)
5,COc1ccc(NC(=O)CNc2cc(S(=O)(=O)N3CCOCC3)ccc2N2CCOCC2)c(OC)c1,inactive
6,O=C(OCC(=O)N1CCCCCC1)c1cnc(Cl)c(Cl)c1,inactive
7,Cc1cccc(NC(=O)c2cccnc2Cl)n1,inactive
8,O=C1NC[C@H](CCCCN2C[C@H](Cc3ccc(O)cc3)N(CCc3ccccc3)C(=O)C2=O)N(CCc2ccccc2)C1=O,inactive
9,COc1cccc(CNCc2ccc3c(c2)OCO3)c1,inactive
10,COc1cc(/C=N/NC(=O)c2cc(-c3ccccc3C)nc3ccccc23)cc(OC)c1O,5.8 µM (active)
11,CC(=O)c1ccc(NC(=O)Cn2c(=O)oc3ccccc32)cc1,inactive
12,CN(Cc1cccs1)C(=O)Cc1c[nH]c2ccccc12,inactive
13,O=C(CCCOc1ccc(Cl)cc1Cl)NNC(=O)C1CCC1,inactive
14,CN(C)c1ccc(NC(=O)CN2C3CCCC2CC(NC(=O)c2ccccc2)C3)cc1 (stereo not given),inactive
15,Cc1c(NC(=O)CSc2nnc(-c3cccnc3)n2N)c(=O)n(-c2ccccc2)n1C,inactive
16,CCCCc1nn2c(=O)cc(COC(=O)c3ccc(NC(=O)c4ccccc4C)cc3)nc2s1,20.6 µM (active)
17,COc1ccc(-c2nc3c(c(SCC(=O)Nc4ccc(C(=O)O)cc4)n2)Cc2ccccc2O3)cc1,inactive
18,OCC[C@H]1C[C@H](O)[C@@H](O)[C@]2(Cc3ccccc3CO2)O1,inactive
19,NC(=O)C(Cc1ccccc1)NC(=O)C12CC3CC(CC(C3)C1)C2 (stereo not given),inactive
20,Cc1cc(Br)ccc1NC(=O)c1cnc(N2CCN(c3ccccn3)CC2)c2ccccc12,14.6 µM (active)
21,Cc1cc2cc(CNC(=O)c3ccc(S(=O)(=O)N4CCOCC4)cc3)ccc2[nH]1,inactive
22,O=C(CN1CCN(S(=O)(=O)c2ccc(F)cc2)CC1)NC1CC1,inactive
23,CC(=O)N1CCN(c2cccc(C)c2C)CC1,inactive
24,Cc1ccc(S(=O)(=O)N(C)C)cc1NC(=O)C(C)OC(=O)c1ccc2ccccc2n1 (stereo not given),inactive
25,CC1=C(C)CC(C(=O)NNC(=O)c2csc3c2CCC(C(C)(C)C)C3)C(C(=O)O)C1 (stereo not given),inactive
26,CN(C)C(CNC(=O)c1ccc(OCc2cn3ccccc3n2)cc1)c1ccco1 (stereo not given),inactive
27,C=C1C(=O)[C@]23C[C@H]1CCC2[C@@]1(C)C(C[C@@H]3O)[C@](C)(C(=O)O)CC[C@@H]1O (stereo not given in full),1.84 µM (active)

row,Structure (SMILES),Potency
1,CCOC(=O)/C(=C\c1ccc([N+](=O)[O-])cc1)C(=O)c1cc(C(C)=O)c(Nc2ccccc2)s1,0.58 µM (active)
2,CCCCCCCNC(=O)C1(CC2CC(c3cccc(Br)c3)=NO2)CCN(C(=O)c2cc(OCC)c(OCC)c(OCC)c2)CC1 (stereo not given),23.1 µM (active)
3,O=S(=O)(Nc1ccc(O)c2ccccc12)c1ccc(OC(F)(F)F)cc1,13 µM (active)
4,CC(=O)O[C@H]1CC[C@@]2(C)[C@@H](CC[C@@H]3[C@@H]2CC[C@]2(C)[C@@H](C(C)(C)O)C[C@@H]32)C1,inactive
5,CSc1nnc(C2CCCN(CC(=O)Nc3ccccc3N3CCOCC3)C2)n1C(C)C (stereo not given),inactive
6,CC(C)CCOc1ccc(C(=O)C[N+]2(C)CCOCC2)cc1,20.6 µM (active)
7,Cc1ccc2nc(SCC(=O)N3CCN(c4ccccc4)CC3)nc(=O)n2c1,inactive
8,Cc1noc(C)c1S(=O)(=O)N(C)C[C@H]1Oc2c(NC(=O)Nc3ccc4c(c3)OCO4)cccc2C(=O)N([C@H](C)CO)C[C@@H]1C,inactive
9,Cc1c(C=O)c2ccccc2n1CC(=O)O,inactive
10,COc1ccc(/C=N/N(C)C2=NS(=O)(=O)c3ccccc32)cc1OC,inactive
11,Cc1ccc(C(CNC(=O)Nc2ccccc2)N2CCN(C)CC2)cc1 (stereo not given),inactive
12,CS(=O)(=O)N(CC(=O)Nc1ccc(F)cc1)C1CCCCC1,inactive
13,Cc1ccc2c(c1)-c1c(cnn1CC(=O)Nc1ccccc1C#N)CO2,inactive
14,COc1ccc(CNC(=O)c2cc3c(=O)[nH]c4ccc(C)cc4c3s2)c(OC)c1,16.4 µM (active)
15,COc1cc(NC(=O)c2ccc(-c3csc(C)n3)cc2)c(OC)cc1Cl,inactive
16,Cc1nnc(CN(C)Cc2cn[nH]c2-c2ccc(-c3ccccc3)cc2)o1,inactive
17,COc1ccc(NC(=S)N2CCC(NC(=O)c3cccc(F)c3)CC2)cc1,inactive
18,COc1ccc(NC(=O)C/C(C)=N/NC(=O)c2cnccn2)cc1Cl,inactive
19,CCOc1n[nH]c(-c2ccccc2)n1,inactive
20,O=C(CN1C(=O)/C(=C\c2ccc(C(F)(F)F)cc2)Sc2ccccc21)NCc1ccco1,18.4 µM (active)
21,CC(=O)Nc1nonc1-c1nc2ccccc2n1Cc1ccccn1,inactive
22,CCN(CC)S(=O)(=O)c1ccc(N2CCCC2)c(NC(=O)c2ccc([N+](=O)[O-])o2)c1,23.1 µM (active)
23,Cc1nc2sc(C(c3ccco3)N3CCOCC3)c(O)n2n1 (stereo not given),inactive
24,CCOC(=O)c1c(NC(=O)c2cc(-c3ccc(Cl)cc3)on2)sc2c1CCCC2,inactive
